Inconclusive results are not listed. Active and inactive are the calls of the source. How the source made its calls, unless noted: active means hit-call score of the fitted dose curve at least 0.9, where 1 is the maximum; inactive means score below 0.9.
Experiments:
[1] = biological target: human RAR-related Orphan Receptor beta (RORb), RORB (gene 6096) (UniProt Q92753); assay: ATG_RORb_TRANS: Attagene TRANS-FACTORIAL HepG2 Assay for human RAR-related Orphan Receptor beta (RORb) (AID 2283010; active means hit-call score of the fitted dose curve at least 0.9, where 1 is the maximum)
How it was run: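 HepG2 cells transiently transfected with GAL4-UAS reporter units expressing chimeric NR-Gal4 protein; reporter mRNA measured 24 h after dosing by RT-PCR, 6-FAM labelling and capillary electrophoresis. Gain-of-signal fitted relative to DMSO baseline.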

[2] = biological target: Retinoic acid receptor RXR-alpha (Homo sapiens) (UniProt P19793); assay: ATG_RXRa_TRANS: Attagene TRANS-FACTORIAL HepG2 Assay for human Retinoid X Receptor alpha (RXRa) (AID 2283012; active means hit-call score of the fitted dose curve at least 0.9, where 1 is the maximum)
How it was run: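 HepG2 cells transiently transfected with GAL4-UAS reporter units and chimeric RXRa-Gal4 protein, treated 24 h. Reporter mRNA measured by RT-PCR, fluorescent labelling, HpaI digestion and capillary electrophoresis. Induction fitted against DMSO.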

[3] = biological target: human Retinoid X Receptor beta (RXRb), RXRB (gene 6257) (UniProt P28702); assay: ATG_RXRb_TRANS: Attagene TRANS-FACTORIAL HepG2 Assay for human Retinoid X Receptor beta (RXRb) (AID 2283013; active means hit-call score of the fitted dose curve at least 0.9, where 1 is the maximum)
How it was run: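 HepG2 cells were transiently transfected with multiplexed GAL4-UAS reporters and a chimeric RXRb-Gal4 construct, then exposed for 24 h. Reporter mRNA was quantified by RT-PCR, FAM labeling, HpaI digestion and capillary electrophoresis; gain of signal was scored against DMSO.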

[4] = biological target: human Thyroid Receptor alpha (THRa1), THRA (gene 7067) (UniProt P10827); assay: ATG_THRa1_TRANS: Attagene TRANS-FACTORIAL HepG2 Assay for human Thyroid Receptor alpha (THRa1) (AID 2283014; active means hit-call score of the fitted dose curve at least 0.9, where 1 is the maximum)
How it was run: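 HepG2 cells transiently transfected with multiplexed GAL4-UAS reporter units for exogenous chimeric THRa1-Gal4; reporter mRNA measured 24 h after dosing by RT-PCR, 6-FAM labelling, HpaI digestion and capillary electrophoresis. Gain-of-signal fitted versus DMSO baseline.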

[5] = read-out: E-selectin (Homo sapiens) (UniProt P16581); assay: BSK_3C_Eselectin: BioMAP Diversity Plus: 3C Assay for Eselectin Biomarker Activity (AID 2283015); settings: primary human endothelial cells (HUVEC); actives raise or lower the signal
How it was run: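 Primary human umbilical vein endothelial cells (3C system) were dosed with chemical and cell-surface E-selectin measured by ELISA 24 h later. Bidirectional curve fitting used DMSO as negative control and baseline.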

[6] = read-out: Interleukin-1 alpha (IL1a), IL1A (gene 3552); assay: BSK_BE3C_IL1a: BioMAP Diversity Plus: BE3C Assay for Interleukin-1 alpha (IL1a) Biomarker Activity (AID 2283016); settings: primary human bronchial epithelial cells; actives raise or lower the signal
How it was run: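 Human primary bronchial epithelial cells, 24 h chemical exposure; IL-1a quantified by ELISA, fitted bidirectionally against DMSO. Cytotoxicity assessed in parallel by SRB total-protein staining at the time of measurement.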

[7] = read-out: Monocyte Chemoattractant Protein-1 (MCP1), CCL2 (gene 6347); assay: BSK_3C_MCP1: BioMAP Diversity Plus: 3C Assay for Monocyte Chemoattractant Protein-1 (MCP1) Biomarker Activity (AID 2283017); settings: primary human endothelial cells (HUVEC); actives raise or lower the signal
How it was run: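 Primary human umbilical vein endothelial cells (3C system) were exposed to test chemical for 24 h, after which MCP-1 was quantified by ELISA. Activity was fitted bidirectionally against DMSO as negative control and baseline.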

[8] = read-out: Monocyte Chemoattractant Protein-1 (MCP1), CCL2 (gene 6347); assay: BSK_4H_MCP1: BioMAP Diversity Plus: 4H Assay for Monocyte Chemoattractant Protein-1 (MCP1) Biomarker Activity (AID 2283018); settings: primary human endothelial cells (HUVEC); actives raise or lower the signal
How it was run: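 Human umbilical vein endothelial cells (4H system) exposed to chemicals for 24 h in 96-well format. MCP-1 measured by ELISA; bidirectional fitting against DMSO, with SRB total-protein staining in parallel cultures for cytotoxicity.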

[9] = read-out: Human Leukocyte Antigen - DR isotype (HLADR), HLA-DRA (gene 3122); assay: BSK_3C_HLADR: BioMAP Diversity Plus: 3C Assay for Human Leukocyte Antigen - DR isotype (HLADR) Biomarker Activity (AID 2283019); settings: primary human endothelial cells (HUVEC); actives raise or lower the signal;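 on outcome: ELISA of cell-surface HLA-DR on HUVEC 24 h after dosing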
How it was run: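 Primary human umbilical vein endothelial cells (3C system) were dosed with compound and cell-surface HLA-DR was quantified by ELISA at 24 h. Activity was fitted bidirectionally against DMSO as negative control and baseline.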

[10] = read-out: Interleukin-8 (IL8), CXCL8 (gene 3576); assay: BSK_3C_IL8: BioMAP Diversity Plus: 3C Assay for Interleukin-8 (IL8) Biomarker Activity (AID 2283020); settings: primary human endothelial cells (HUVEC); actives raise or lower the signal
How it was run: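 Primary human umbilical vein endothelial cells were dosed for 24 h. IL-8 was quantified by ELISA and fitted bidirectionally against DMSO. Cytotoxicity was assessed in parallel cultures by SRB staining at 560 nm.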

[11] = read-out: Monokine induced gamma interferon (MIG), CXCL9 (gene 4283); assay: BSK_3C_MIG: BioMAP Diversity Plus: 3C Assay for Monokine induced gamma interferon (MIG) Biomarker Activity (AID 2283021); settings: primary human endothelial cells (HUVEC); actives raise or lower the signal;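 on AC50: MIG protein level measured by immunoassay in the treated endothelial cultures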
How it was run: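 HUVEC primary endothelial cultures dosed with chemical; MIG quantified by ELISA at 24 h. Data fitted bidirectionally against DMSO control, with parallel SRB total-protein staining for cytotoxicity.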

[12] = biological target: human Vitamin D Receptor (VDR), VDR (gene 7421) (UniProt P11473); assay: ATG_VDR_TRANS: Attagene TRANS-FACTORIAL HepG2 Assay for human Vitamin D Receptor (VDR) (AID 2283022; active means hit-call score of the fitted dose curve at least 0.9, where 1 is the maximum)
How it was run: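 HepG2 cells were transiently transfected with multiple GAL4-UAS reporter units, so signal reflects exogenous chimeric receptor-Gal4 activity. After 24 h compound exposure, reporter mRNA was measured by RT-PCR, fluorescent labelling and capillary electrophoresis, fitted for gain of signal versus DMSO.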

[13] = BSK_3C_SRB: Viability Assessment in the BioMAP Diversity Plus: 3C Assay (AID 2283023); settings: primary human endothelial cells (HUVEC);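 further: fitted both ways against DMSO so a hit may be signal rise or drop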
How it was run: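 Primary human umbilical vein endothelial cells in the 3C system were read 24 h after compound dosing. Total protein was stained with 0.1% sulforhodamine B after 10% TCA fixation and read at 560 nm, with bidirectional fitting against DMSO as baseline.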

[14] = read-out: Matrix Metallopeptidase 1 (MMP1), MMP1 (gene 4312); assay: BSK_BE3C_MMP1: BioMAP Diversity Plus: BE3C Assay for Matrix Metallopeptidase 1 (MMP1) Biomarker Activity (AID 2283024); settings: primary human bronchial epithelial cells; actives raise or lower the signal
How it was run: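 Human primary bronchial epithelial cells (BE3C system) dosed for 24 h; MMP-1 quantified by ELISA. Bidirectional fit against DMSO; cytotoxicity tracked in parallel cultures by SRB total-protein staining.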

[15] = BSK_3C_Vis: BioMAP Diversity Plus: 3C Assay for Morphology Visualization (AID 2283025); settings: primary human endothelial cells (HUVEC);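 further: fitted both ways so gain or loss versus DMSO counts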;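 on AC50: light microscopy image of cell morphology used as background control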
How it was run: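 Human umbilical vein endothelial cell morphology was inspected by light microscopy 24 h after chemical dosing; scored bidirectionally relative to DMSO.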

[16] = read-out: Pselectin, SELP (gene 6403); assay: BSK_4H_Pselectin: BioMAP Diversity Plus: 4H Assay for Pselectin Biomarker Activity (AID 2283026); settings: primary human endothelial cells (HUVEC); actives raise or lower the signal
How it was run: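 Primary human umbilical vein endothelial cells were treated 24 h, and cell-surface P-selectin was then quantified by ELISA. Bidirectional fit versus DMSO; cytotoxicity checked in parallel cultures by SRB total-protein staining.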

[17] = BSK_4H_SRB: Viability Assessment in the BioMAP Diversity Plus: 4H Assay (AID 2283027); settings: primary human endothelial cells (HUVEC);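 further: cells exposed to compound for 24 h before staining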;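 on AC50: curves fitted both ways versus DMSO so AC50 may be loss or gain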
How it was run: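 Human umbilical vein endothelial cells were dosed with chemical and, after 24 h, fixed with 10% TCA, stained with 0.1% sulforhodamine B, and read at 560 nm to give total protein as a cytotoxicity measure. Bidirectional fitting relative to DMSO control.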

[18] = BSK_BE3C_SRB: Viability Assessment in the BioMAP Diversity Plus: BE3C Assay (AID 2283028); settings: primary human bronchial epithelial cells;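 on AC50: fitted both ways so AC50 may mark signal gain or loss versus DMSO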
How it was run: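 Human primary bronchial epithelial cells were exposed to test chemicals for 24 h. Total protein in parallel cultures was then measured by staining with 0.1% sulforhodamine B after 10% TCA fixation, with absorbance read at 560 nm. Activity was fitted bidirectionally against DMSO.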

[19] = biological target: human RAR-related Orphan Receptor gamma (RORg), RORC (gene 6097) (UniProt P51449); assay: ATG_RORg_TRANS: Attagene TRANS-FACTORIAL HepG2 Assay for human RAR-related Orphan Receptor gamma (RORg) (AID 2283011; active means hit-call score of the fitted dose curve at least 0.9, where 1 is the maximum)
How it was run: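 Readout: reporter transcript induction (RT-PCR, fluorescent primer extension, capillary electrophoresis) after 24 h compound exposure of transiently transfected HepG2 cells carrying a RORg-Gal4 chimera and GAL4-UAS reporters; DMSO served as baseline, with increasing signal fitted.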

[20] = read-out: Thrombomodulin, THBD (gene 7056); assay: BSK_3C_Thrombomodulin: BioMAP Diversity Plus: 3C Assay for Thrombomodulin Biomarker Activity (AID 2283029); settings: primary human endothelial cells (HUVEC); actives raise or lower the signal
How it was run: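 Human umbilical vein endothelial cells were exposed to chemicals for 24 h; cell-surface thrombomodulin quantified by ELISA, with bidirectional fitting against DMSO baseline.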

human RAR-related Orphan Receptor gamma (RORg), RORC (gene 6097), sequence (P51449 whole entry, looked up, the tested form may be a part): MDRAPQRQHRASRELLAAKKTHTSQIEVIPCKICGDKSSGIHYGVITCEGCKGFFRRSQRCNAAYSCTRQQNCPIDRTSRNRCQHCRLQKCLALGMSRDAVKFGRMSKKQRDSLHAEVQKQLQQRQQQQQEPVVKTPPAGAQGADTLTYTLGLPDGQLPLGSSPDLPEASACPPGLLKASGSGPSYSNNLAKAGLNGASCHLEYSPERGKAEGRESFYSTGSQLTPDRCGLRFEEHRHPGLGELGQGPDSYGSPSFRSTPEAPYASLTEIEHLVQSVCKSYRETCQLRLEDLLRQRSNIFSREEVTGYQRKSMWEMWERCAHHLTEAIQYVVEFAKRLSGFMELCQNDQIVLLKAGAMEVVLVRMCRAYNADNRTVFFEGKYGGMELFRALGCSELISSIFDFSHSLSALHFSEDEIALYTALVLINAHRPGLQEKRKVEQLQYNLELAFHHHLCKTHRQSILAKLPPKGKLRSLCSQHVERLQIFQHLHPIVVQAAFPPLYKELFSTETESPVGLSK
Retinoic acid receptor RXR-alpha (Homo sapiens), sequence (P19793 whole entry, looked up, the tested form may be a part): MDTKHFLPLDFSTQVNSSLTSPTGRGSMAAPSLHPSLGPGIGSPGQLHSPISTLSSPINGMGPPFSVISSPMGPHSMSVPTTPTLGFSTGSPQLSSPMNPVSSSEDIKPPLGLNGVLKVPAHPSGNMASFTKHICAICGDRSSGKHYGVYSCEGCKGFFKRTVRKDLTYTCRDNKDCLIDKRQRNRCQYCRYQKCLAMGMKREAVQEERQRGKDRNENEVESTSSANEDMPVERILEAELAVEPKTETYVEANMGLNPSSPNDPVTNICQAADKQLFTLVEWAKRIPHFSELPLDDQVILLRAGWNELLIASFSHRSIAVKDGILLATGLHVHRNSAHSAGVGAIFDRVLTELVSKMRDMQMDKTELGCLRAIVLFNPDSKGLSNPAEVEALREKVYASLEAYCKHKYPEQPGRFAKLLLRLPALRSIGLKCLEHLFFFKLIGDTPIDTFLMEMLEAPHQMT
E-selectin (Homo sapiens), sequence (P16581 whole entry, looked up): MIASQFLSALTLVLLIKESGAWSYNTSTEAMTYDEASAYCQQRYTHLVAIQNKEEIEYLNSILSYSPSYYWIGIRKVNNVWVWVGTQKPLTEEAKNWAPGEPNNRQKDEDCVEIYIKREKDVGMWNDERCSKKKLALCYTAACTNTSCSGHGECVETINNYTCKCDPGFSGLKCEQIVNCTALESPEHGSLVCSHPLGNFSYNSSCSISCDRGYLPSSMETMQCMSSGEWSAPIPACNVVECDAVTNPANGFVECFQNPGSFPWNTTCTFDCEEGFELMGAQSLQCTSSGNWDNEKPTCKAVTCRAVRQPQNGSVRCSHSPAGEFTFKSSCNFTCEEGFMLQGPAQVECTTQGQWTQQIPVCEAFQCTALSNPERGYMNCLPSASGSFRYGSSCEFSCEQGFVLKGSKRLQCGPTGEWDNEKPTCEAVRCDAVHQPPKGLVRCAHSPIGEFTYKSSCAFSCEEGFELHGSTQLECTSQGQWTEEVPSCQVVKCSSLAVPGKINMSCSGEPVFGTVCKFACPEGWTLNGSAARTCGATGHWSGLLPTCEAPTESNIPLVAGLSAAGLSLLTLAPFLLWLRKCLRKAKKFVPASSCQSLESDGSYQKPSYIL
human Retinoid X Receptor beta (RXRb), RXRB (gene 6257), sequence (P28702 whole entry, looked up, the tested form may be a part): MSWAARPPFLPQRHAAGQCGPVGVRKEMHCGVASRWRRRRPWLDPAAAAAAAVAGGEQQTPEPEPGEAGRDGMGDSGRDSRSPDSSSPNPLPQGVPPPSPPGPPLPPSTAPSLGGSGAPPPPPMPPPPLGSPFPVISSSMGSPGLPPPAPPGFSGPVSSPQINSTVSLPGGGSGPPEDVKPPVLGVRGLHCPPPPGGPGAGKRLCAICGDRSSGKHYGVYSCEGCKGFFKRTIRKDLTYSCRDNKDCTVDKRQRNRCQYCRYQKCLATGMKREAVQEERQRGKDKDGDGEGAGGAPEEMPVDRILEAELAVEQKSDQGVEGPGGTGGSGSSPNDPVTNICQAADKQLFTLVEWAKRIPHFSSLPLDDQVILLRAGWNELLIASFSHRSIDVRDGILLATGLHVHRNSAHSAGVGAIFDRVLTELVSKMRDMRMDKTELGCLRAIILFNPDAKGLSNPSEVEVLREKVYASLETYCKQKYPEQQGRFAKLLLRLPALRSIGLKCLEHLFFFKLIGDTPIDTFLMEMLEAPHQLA
human Thyroid Receptor alpha (THRa1), THRA (gene 7067), sequence (P10827 whole entry, looked up, the tested form may be a part): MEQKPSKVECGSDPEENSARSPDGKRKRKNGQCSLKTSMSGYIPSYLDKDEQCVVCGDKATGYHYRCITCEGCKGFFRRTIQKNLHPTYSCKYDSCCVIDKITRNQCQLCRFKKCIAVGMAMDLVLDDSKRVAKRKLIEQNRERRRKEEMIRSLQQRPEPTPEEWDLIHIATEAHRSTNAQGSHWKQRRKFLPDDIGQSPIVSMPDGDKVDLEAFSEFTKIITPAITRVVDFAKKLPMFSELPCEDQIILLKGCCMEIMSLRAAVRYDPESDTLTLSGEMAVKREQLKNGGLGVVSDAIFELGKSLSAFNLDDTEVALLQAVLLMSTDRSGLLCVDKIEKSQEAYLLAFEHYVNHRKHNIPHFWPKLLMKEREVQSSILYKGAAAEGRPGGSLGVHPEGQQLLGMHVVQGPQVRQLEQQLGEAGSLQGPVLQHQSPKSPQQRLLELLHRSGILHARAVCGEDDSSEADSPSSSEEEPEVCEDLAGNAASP
human Vitamin D Receptor (VDR), VDR (gene 7421), sequence (P11473 whole entry, looked up, the tested form may be a part): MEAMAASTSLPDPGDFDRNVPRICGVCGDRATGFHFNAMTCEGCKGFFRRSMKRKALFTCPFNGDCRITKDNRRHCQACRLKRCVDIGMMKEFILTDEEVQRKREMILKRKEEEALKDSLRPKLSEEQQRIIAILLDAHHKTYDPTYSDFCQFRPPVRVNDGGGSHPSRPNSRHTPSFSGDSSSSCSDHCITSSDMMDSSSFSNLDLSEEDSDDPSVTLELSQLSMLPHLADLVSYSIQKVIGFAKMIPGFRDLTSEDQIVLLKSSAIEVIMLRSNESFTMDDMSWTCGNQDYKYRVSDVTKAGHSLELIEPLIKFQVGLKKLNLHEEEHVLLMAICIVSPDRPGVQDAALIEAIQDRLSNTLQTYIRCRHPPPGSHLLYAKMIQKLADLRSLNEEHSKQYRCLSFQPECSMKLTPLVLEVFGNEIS
human RAR-related Orphan Receptor beta (RORb), RORB (gene 6096), sequence (Q92753 whole entry, looked up, the tested form may be a part): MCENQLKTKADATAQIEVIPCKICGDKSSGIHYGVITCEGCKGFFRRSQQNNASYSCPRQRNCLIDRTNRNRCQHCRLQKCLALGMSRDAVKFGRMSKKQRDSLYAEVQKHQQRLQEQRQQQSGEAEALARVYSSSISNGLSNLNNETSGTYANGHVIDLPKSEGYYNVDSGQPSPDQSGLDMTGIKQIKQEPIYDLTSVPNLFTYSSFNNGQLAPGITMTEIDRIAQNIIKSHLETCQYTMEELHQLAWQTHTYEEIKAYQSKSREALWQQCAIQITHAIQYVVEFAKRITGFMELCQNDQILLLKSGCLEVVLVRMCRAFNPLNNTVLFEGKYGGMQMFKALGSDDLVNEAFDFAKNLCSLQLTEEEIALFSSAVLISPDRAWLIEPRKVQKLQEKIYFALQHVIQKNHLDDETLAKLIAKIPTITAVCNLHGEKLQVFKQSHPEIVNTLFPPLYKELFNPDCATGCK

## CC(C)(c1ccccc1)c1ccc(O)cc1
[1]
  outcome: inactive
[2]
  outcome: inactive
[3]
  AC50: 9.21 µM (active) [middle of 4 runs]
[4]
  outcome: inactive
[5]
  AC50: 34.7 µM (active)
[6]
  AC50: 32.2 µM (active)
[7]
  AC50: 39.3 µM (active)
[8]
  AC50: 20 µM (active)
[9]
  AC50: 39 µM (active)
[10]
  AC50: 35.6 µM (active)
[11]
  AC50: 39.1 µM (active)
[12]
  outcome: inactive
[13]
  AC50: 30.2 µM (active)
[14]
  outcome: inactive
[15]
  AC50: 37.5 µM (active)
[16]
  AC50: 32.6 µM (active)
[17]
  AC50: 30.5 µM (active)
[18]
  AC50: 32.3 µM (active)

## C[C@]12CCC(=O)C=C1CC[C@@H]1[C@@H]2CC[C@@]2(C)[C@H]1CC[C@]2(C)O
[1]
  outcome: inactive
[19]
  outcome: inactive
[2]
  outcome: inactive
[3]
  outcome: inactive
[4]
  outcome: inactive
[5]
  outcome: inactive
[6]
  outcome: inactive
[7]
  outcome: inactive
[8]
  outcome: inactive
[9]
  outcome: inactive
[10]
  outcome: inactive
[11]
  outcome: inactive
[12]
  outcome: inactive
[13]
  AC50: 28.3 µM (active)
[14]
  AC50: 9.79 µM (active)
[16]
  outcome: inactive
[17]
  outcome: inactive
[18]
  outcome: inactive
[20]
  outcome: inactive

## N#Cc1ccc(N(CC(N)=O)CC(F)(F)F)cc1C(F)(F)F
[19]
  outcome: inactive
[2]
  outcome: inactive
[5]
  outcome: inactive
[6]
  outcome: inactive
[7]
  outcome: inactive
[8]
  outcome: inactive
[9]
  outcome: inactive
[10]
  outcome: inactive
[11]
  outcome: inactive
[13]
  outcome: inactive
[14]
  outcome: inactive
[16]
  outcome: inactive
[17]
  outcome: inactive
[18]
  outcome: inactive

## C[C@]12CCC(=O)C=C1CC[C@@H]1[C@@H]2CC[C@]2(C)C(=O)CC[C@@H]12
[19]
  outcome: inactive
[2]
  outcome: inactive
[3]
  outcome: inactive
[4]
  outcome: inactive
[5]
  outcome: inactive
[6]
  outcome: inactive
[7]
  outcome: inactive
[8]
  outcome: inactive
[9]
  outcome: inactive
[10]
  outcome: inactive
[11]
  outcome: inactive
[13]
  outcome: inactive
[14]
  outcome: inactive
[16]
  outcome: inactive
[17]
  outcome: inactive
[18]
  outcome: inactive
[20]
  outcome: inactive

## O=NN(c1ccccc1)c1ccccc1
[19]
  outcome: inactive
[3]
  AC50: 52.2 µM (active)
[5]
  outcome: inactive
[6]
  outcome: inactive
[7]
  outcome: inactive
[8]
  outcome: inactive
[9]
  outcome: inactive
[10]
  outcome: inactive
[11]
  outcome: inactive
[13]
  outcome: inactive
[14]
  outcome: inactive
[15]
  outcome: inactive
[16]
  outcome: inactive
[17]
  outcome: inactive
[18]
  outcome: inactive
[20]
  outcome: inactive

## Clc1ccc(C(c2ccccc2Cl)C(Cl)(Cl)Cl)cc1 (stereo unspecified)
[1]
  outcome: inactive
[2]
  outcome: inactive
[4]
  outcome: inactive
[5]
  AC50: 17.1 µM (active)
[6]
  outcome: inactive
[7]
  AC50: 11.4 µM (active)
[8]
  AC50: 9.7 µM (active)
[9]
  AC50: 10.2 µM (active)
[10]
  AC50: 20.4 µM (active)
[11]
  AC50: 21.5 µM (active)
[12]
  outcome: inactive
[13]
  AC50: 16.1 µM (active)
[14]
  outcome: inactive
[15]
  AC50: 26.4 µM (active)
[16]
  AC50: 19.1 µM (active)
[17]
  AC50: 19.5 µM (active)
[18]
  outcome: inactive

Source: PubChem BioAssay (EPA / NIEHS)
